Laboratory results from paper PMC4336329 (PLoS ONE, 2015).
About 14,000 (4.5%) of roughly 310,000 compounds showed an effect of 50% or more. The effect is printed as a negative number. The entries come from a sample that favours strong results as a whole.

molecular target: human ether-à-go-go-related gene (hERG) potassium channel (human, UniProt Q12809); experiment: primary screen, population patch clamp on CHO cells stably expressing hERG; higher = less effect of the substance
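Further: peak tail current of the secondary pulse compared with the same well before compound.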

Chain of human ether-à-go-go-related gene (hERG) potassium channel (Q12809 whole entry, looked up): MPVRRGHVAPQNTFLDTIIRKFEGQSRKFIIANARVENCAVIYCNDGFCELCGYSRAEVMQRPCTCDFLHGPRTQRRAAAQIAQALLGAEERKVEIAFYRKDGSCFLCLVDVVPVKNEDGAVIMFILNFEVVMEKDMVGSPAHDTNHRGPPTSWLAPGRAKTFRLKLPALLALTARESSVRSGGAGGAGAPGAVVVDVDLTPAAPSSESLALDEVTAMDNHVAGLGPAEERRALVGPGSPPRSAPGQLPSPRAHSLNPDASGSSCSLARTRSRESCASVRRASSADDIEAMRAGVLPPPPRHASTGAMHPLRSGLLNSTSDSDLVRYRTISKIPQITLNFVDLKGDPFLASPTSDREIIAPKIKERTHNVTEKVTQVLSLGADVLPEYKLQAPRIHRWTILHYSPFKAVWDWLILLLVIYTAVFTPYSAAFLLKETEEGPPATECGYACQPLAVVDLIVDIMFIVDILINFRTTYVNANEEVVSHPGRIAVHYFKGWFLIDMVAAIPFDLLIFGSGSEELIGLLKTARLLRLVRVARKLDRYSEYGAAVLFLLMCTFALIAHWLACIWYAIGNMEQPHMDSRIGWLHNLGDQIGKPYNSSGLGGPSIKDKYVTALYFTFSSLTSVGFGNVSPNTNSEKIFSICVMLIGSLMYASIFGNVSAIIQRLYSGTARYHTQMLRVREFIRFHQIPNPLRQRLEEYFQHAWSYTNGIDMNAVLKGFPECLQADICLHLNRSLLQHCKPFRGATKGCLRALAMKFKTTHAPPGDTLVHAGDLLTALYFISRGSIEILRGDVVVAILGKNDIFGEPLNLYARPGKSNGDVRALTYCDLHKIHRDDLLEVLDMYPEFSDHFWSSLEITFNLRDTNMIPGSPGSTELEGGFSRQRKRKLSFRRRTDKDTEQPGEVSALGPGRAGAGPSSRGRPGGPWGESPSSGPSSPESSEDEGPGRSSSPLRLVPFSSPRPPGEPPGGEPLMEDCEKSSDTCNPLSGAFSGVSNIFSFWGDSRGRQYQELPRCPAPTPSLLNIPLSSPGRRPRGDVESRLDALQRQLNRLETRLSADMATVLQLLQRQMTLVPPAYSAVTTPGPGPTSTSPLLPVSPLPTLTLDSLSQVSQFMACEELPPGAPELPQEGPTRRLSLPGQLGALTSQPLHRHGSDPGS

Row | SMILES | hERG current change (%, negative = inhibition) at 10uM [%]
1 | Cl.O=C(CN1CCCCCC1)Nc1ccc(Oc2ccccc2)cc1 | -78.6
2 | CCC(C(=O)NCCC1=CCCCC1)n1nc(C)c2c(C)n(-c3ccccc3)nc2c1=O (centres unmarked) | -48.6
3 | Cc1ccnc(NS(=O)(=O)c2ccccc2)c1 | 15.2
4 | CC(=O)Nc1sc(NC(=O)c2ccccc2)nc1-c1cccs1 | 0.00438
5 | O=C(CSCc1ccc([N+](=O)[O-])cc1)NC1CC1 | -29.7
6 | O=C(NCc1cccc(Cl)c1)c1ccc(CS(=O)Cc2ccccc2Cl)o1 (centres unmarked) | -3.52
7 | O=C(C[n+]1cccc(O)c1)NCc1ccc(Cl)cc1.[Cl-] | 24.2
8 | Cc1cc(NC(=O)CN2CCN(S(=O)(=O)c3ccc(Cl)cc3)CC2)no1 | -15.4
9 | Cl.OC(COCc1ccc(Cl)cc1)CN1CCN(c2ccccn2)CC1 (centres unmarked) | -66.4
10 | COc1cc(CC(C#N)(CO)c2nc3ccccc3[nH]2)ccc1OC(F)F (centres unmarked) | -18.9
11 | CC(C)(Oc1ccc(Cl)cc1)C(=O)NCC(c1cccs1)N1CCOCC1 (centres unmarked) | -5.84
12 | CC(C)CCNC(=O)C1CC2Cn3c(nc4cc(Cl)c(Cl)cc43)C2N1C (centres unmarked) | -56
13 | CO/N=C(\Cn1ncc(N2CCOCC2)c(Br)c1=O)c1ccc(Cl)cc1 | -19.7
14 | CCCCc1ccc(S(=O)(=O)NC2CCS(=O)(=O)C2)cc1 (centres unmarked) | -2.26
15 | O=C(O)CCCC(=O)Nc1cccc(-c2nc3ccccc3[nH]2)c1 | 34.1
16 | CC(C(=O)Nc1ccccc1-c1ccccc1)N1CCN(C(=O)c2ccccc2)CC1 (centres unmarked) | -66.9
17 | O=C(CSc1nnc(C2CC2)n1CC1CCCO1)Nc1cccc(Cl)c1 (centres unmarked) | -56.1
18 | Cn1c(SCC(=O)NNC(=O)Cc2ccccc2)nc2ccccc2c1=O | 11.7
19 | CCCOc1ccc(C(C)(O)CN2CCOCC2)cc1 (centres unmarked) | 15.6
20 | Br.CCCCCN1C2=NCCN2c2ccccc21 | -71.4
21 | CCOc1ccccc1C(=O)N1CCN(C(c2ccccc2)c2ccccc2)CC1 | 0.314
22 | CSc1ccccc1NC(=O)CN(Cc1ccccc1)S(C)(=O)=O | 4.1

Row | SMILES | hERG current change (%, negative = inhibition) at 10uM [%]
23 | Cc1cc(OCC(=O)Nc2c(C)n(C)n(-c3ccccc3)c2=O)ccc1[N+](=O)[O-] | -23.5
24 | Cc1ccc(S(=O)(=O)N(Cc2ccc(Cl)cc2)c2ccccc2C(=O)NCc2cccnc2)cc1 | -52
25 | COc1cccc(CN2CC(C(=O)N3CCN(c4ccc(Cl)cc4)CC3)CCC2=O)c1 (centres unmarked) | -70.9
26 | CC1CCCN(C(=O)c2ccc(Br)c(S(=O)(=O)N3CCOCC3)c2)C1 (centres unmarked) | -7.24
27 | Cc1c(C)n2c(SCC(=O)N3CC(C)OC(C)C3)nnc2[nH]c1=O (centres unmarked) | 9.45
28 | Cc1cccc(NC(=O)CSc2ccc3nnc(-c4cccnc4)n3n2)c1 | -30.1
29 | O=C(Cc1ccccc1)Nc1cccc(-c2nc3ncccc3o2)c1 | 13.6
30 | COc1cccc(-c2nc(-c3ccccc3)no2)c1 | 1.72
31 | CNc1cc(NS(=O)(=O)c2ccc(N)cc2)nc(NC)n1.Cl | -61.4
32 | COc1cccc(CN2CCN(CC(=O)NCCc3ccccc3)CC2)c1 | -11.8
33 | CC(=O)c1ccc(OCC(=O)Nc2ccccc2N2CCCC2)cc1 | -2.74
34 | CCOC(=O)c1sc(NC(=O)c2ccc(C)o2)nc1C | -5.35
35 | O=C(COC(=O)CNC(=O)c1ccccc1Cl)Nc1ncc(C(F)(F)F)cc1Cl | -1.76
36 | CCc1nn(C(C)C(=O)N2CC(C)CC(C)C2)c(=O)c2cc3occc3n12 (centres unmarked) | -7.58
37 | CSc1ccc(CCCCCCOC(=O)C(C)(C)C)cc1 | 3.95
38 | Cc1cc(N2CCN(C3CCCCC3)CC2)n2nc(C)nc2n1 | -57.7
39 | O=C(/C=C/c1cccs1)N1CCN(Cc2ccc3c(c2)OCO3)CC1 | -47.9
40 | COc1cc2cc(CCCOC(=O)c3cccc(Br)c3)oc(=O)c2cc1OC | -2.2
41 | Cc1ccc(OCC(=O)Oc2c(C)cccc2C)cc1 | 16.8
42 | COc1ccc(C2=NS(=O)(=O)N(C)C(C(=O)NCc3cccs3)=C2)cc1OC | -53.9
43 | CCCC(=O)Nc1ccc(N2CCCCC2)cc1 | -8.42
44 | CCCC(c1nnnn1CC(=O)OCC)N(Cc1cc2c(C)cc(C)cc2[nH]c1=O)C1CCCC1 (centres unmarked) | 22.1
